Source: PubChem (several laboratories)
EBV gp42 block – Epstein-Barr virus gp42 inhibitors, primary screen, biochemical, uHTS, fluorescence polarization. Glycoprotein 42 (Epstein-Barr virus (strain AG876)), Q1HVG2. Fluorescence polarization binding assay, mP read-out. inhibition, % (tested at 21.74 µM). 220,000 compounds, 0.42% hits; in the data active means inhibition above about 50%
cardiac RTF act – cardiac RTF calcium sensitivity activators, primary screen, biochemical, IANBD-TnC fluorescence, EC20 calcium; AID 493008, 2010; IANBD-labeled TnC RTF fluorescence at EC20 calcium; 0% EC20 calcium, 100% full calcium; Troponin I, cardiac muscle (Homo sapiens) + Troponin T, cardiac muscle (Homo sapiens) + …; 340,000 compounds, 0.24% hits; activation, % at 7.2 µM;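 active means activation above the mean over all tested compounds plus 3 SD, cut at about 30% in these data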;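 further: rise in fluorescence read as greater calcium sensitivity of cardiac thin filaments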
Keap1-Nrf2 PPI – Keap1-Nrf2 protein-protein interaction inhibitors, primary screen, biochemical, fluorescence polarization, single point; 340,000 compounds, 0.15% hits; Keap1 Kelch-Nrf2 peptide fluorescence polarization, 1536-well; AID 504523, 2011; Kelch-like ECH-associated protein 1 (Homo sapiens), Q14145; inhibition, % at 9.4 µM; in the data active means inhibition above about 12%;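 further: human Keap1 Kelch domain with fluorescein labeled Nrf2 9mer peptide probe; higher means more block of Keap1 binding to Nrf2 peptide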
Target sequence (Q14145 whole entry, looked up, the tested form may be a part): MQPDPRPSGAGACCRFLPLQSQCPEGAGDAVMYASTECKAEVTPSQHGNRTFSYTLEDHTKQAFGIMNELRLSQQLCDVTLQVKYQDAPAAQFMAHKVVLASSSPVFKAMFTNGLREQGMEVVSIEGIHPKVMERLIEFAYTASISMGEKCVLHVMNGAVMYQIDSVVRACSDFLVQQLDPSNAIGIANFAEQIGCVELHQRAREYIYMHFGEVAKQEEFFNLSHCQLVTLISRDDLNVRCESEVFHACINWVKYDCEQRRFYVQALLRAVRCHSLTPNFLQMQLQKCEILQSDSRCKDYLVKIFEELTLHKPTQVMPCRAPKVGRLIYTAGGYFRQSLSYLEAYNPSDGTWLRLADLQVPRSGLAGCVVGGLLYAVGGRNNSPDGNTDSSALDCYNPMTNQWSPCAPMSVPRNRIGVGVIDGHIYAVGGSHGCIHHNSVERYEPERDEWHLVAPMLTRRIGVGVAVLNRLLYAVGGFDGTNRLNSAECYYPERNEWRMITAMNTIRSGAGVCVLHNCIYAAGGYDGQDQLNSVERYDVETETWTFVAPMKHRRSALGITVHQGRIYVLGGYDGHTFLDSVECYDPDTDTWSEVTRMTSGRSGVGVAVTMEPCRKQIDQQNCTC
C-LANA FP – inhibitors of KSHV C-LANA binding to DNA, primary screen, biochemical, fluorescence polarization, FAM-LBS DNA, MBP-C-LANA, single point | inhibition, % at 9 µM | AID 504423, 2011 | Kaposi's sarcoma herpesvirus LANA C-terminal domain (residues 932-1162) DNA binding | 340,000 compounds, 0.078% hits;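 active means highest replicate inhibition at or above 60% at 9 µM, even if other replicates fall short; inactive means all replicates below 60% inhibition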
RTF Ca sens inh – cardiac RTF calcium sensitivity inhibitors, primary screen, biochemical, IANBD-TnC fluorescence, EC70 calcium | IANBD-labeled cardiac RTF, Ca2+ fluorescence | inhibition, % at 7.15 µM | 340,000 compounds, 0.12% hits | AID 493244, 2011;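 active means inhibition above the mean inhibition of all tested compounds plus 3 SD, cut at about 17% in these data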;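 further: assay run at fixed EC70 calcium of 1.6 mM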
E coli Lon inh – inhibitors of E. coli Lon protease, primary screen, biochemical, fluorescence polarization. inhibition, % at 7.94 µM. 360,000 compounds, 0.42% hits. purified E. coli Lon protease. P0A9M0; in the data active means inhibition above about 13%, passing the limit was not always enough
Keap1 TSA – Keap1 Kelch domain binders by thermal stabilisation, dose response, biophysical, thermal shift, RT-PCR instrument, cherry-pick; shares compounds with Keap1-Nrf2 PPI; max delta Tm, degrees C; delta Tm; hits give high values; AID 651823, 2012; 400 compounds, 8% hits; in the data active means max delta Tm above about 0.48 degrees C
Dye-only ctr – Sypro Orange dye melt without protein, dose response, artefact control for Keap1-Nrf2 interaction inhibitor project, biochemical, thermal shift counterscreen, cherry-pick; Sypro Orange dye-only thermal melt, no protein, delta Tm; top dose 26 µM; shares compounds with Keap1-Nrf2 PPI; delta Tm, degrees C (test concentration not listed); 140 tested, under 10 active;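 active means at highest dose tested, delta Tm positive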
eLon confirm – E. coli Lon protease inhibitor retest, confirmation, biochemical, fluorescence polarization; shares compounds with E coli Lon inh; purified E. coli Lon; inhibition, % at 7.94 µM; 1,400 compounds, 31% hits; in the data active means inhibition above about 16%
Each line names hits and unclear results; the compound was inactive in the other large screens (follow-up assays come after a bar, where shown). Hits are enriched below; roughly 0.98% of the tested compounds scored in any of these assays.

CCOC(=O)c1ccc2ncc(C(=O)OCC)c(NCCN(C)C)c2c1	Keap1-Nrf2 PPI 14, E coli Lon inh 22 (no result: EBV gp42 block) | Keap1 TSA inactive | Dye-only ctr inactive | eLon confirm inactive
COc1ccc(C2OC34CCCCC3C(C#N)(C#N)C2(C#N)C(=N)O4)cc1 (configuration not stated)	Keap1-Nrf2 PPI 22, E coli Lon inh 34 | Keap1 TSA inactive | Dye-only ctr inactive | eLon confirm 34
Cc1cc(C(=O)CCC(=O)NCC(=O)Nc2c(C)cccc2C)c(C)s1	none (no result: EBV gp42 block)
CCOc1ccc2noc3c2c1C(=O)c1ccccc1-3	cardiac RTF act active, Keap1-Nrf2 PPI 21, E coli Lon inh active | Keap1 TSA inactive | eLon confirm active
CCCCOc1[nH]c2nc(-c3ccco3)n(Cc3ccco3)c(=N)c2c1C#N	EBV gp42 block 55, Keap1-Nrf2 PPI 16, E coli Lon inh 51 | Keap1 TSA inactive | eLon confirm inactive
COCCNC(=O)C1(C)CCN(C(=O)c2ccc3c(c2)C(C)(C)CCC3(C)C)C1 (configuration not stated)	none (no result: EBV gp42 block, cardiac RTF act, Keap1-Nrf2 PPI, C-LANA FP, RTF Ca sens inh)
CN1CC=C2C(C#N)=C(N)C(C#N)(C#N)[C@H](c3ccoc3)[C@H]2C1	EBV gp42 block 61.6, cardiac RTF act 50.5, Keap1-Nrf2 PPI 26.6, E coli Lon inh 130.0 | Keap1 TSA inactive | eLon confirm 109.3
COc1ccccc1NC(=O)COC(=O)/C=C/c1ccc(OC)c(OC)c1	none (no result: EBV gp42 block)
O=C(O)C(Cc1ccc(OS(=O)(=O)Cc2ccccc2)cc1)NS(=O)(=O)Cc1ccccc1 (configuration not stated)	none (no result: EBV gp42 block)
O=C(CCCN1C(=O)/C(=C\c2ccco2)SC1=S)Nc1ccc(O)cc1C(=O)O	Keap1-Nrf2 PPI 28.1, C-LANA FP 109.0 (no result: EBV gp42 block) | Keap1 TSA inactive | Dye-only ctr inactive
N#Cc1cnn(-c2ccccc2)c1NC(=O)c1ccccc1F	none (no result: EBV gp42 block)
CC12CCC3c4ccc(O)cc4CCC3C1CC(=NO)C2O (configuration not stated)	none (no result: EBV gp42 block)
CCCCn1c(=O)[nH]c2nc3cc(N)ccc3nc2c1=O	EBV gp42 block 174, cardiac RTF act 767, Keap1-Nrf2 PPI 50, E coli Lon inh active | Keap1 TSA inactive | Dye-only ctr inactive | eLon confirm active
CCN1CC=C2C(C#N)=C(N)C(C#N)(C#N)C(CCc3ccccc3)C2C1 (configuration not stated)	EBV gp42 block 81, cardiac RTF act 35, Keap1-Nrf2 PPI 22, E coli Lon inh 27 | Keap1 TSA inactive | eLon confirm 21
COc1ccc(S(=O)(=O)N2CCOC23CCN(C(=O)c2ccccc2OC)CC3)cc1	none (no result: EBV gp42 block)
Cc1cccc(OCC(=O)N2CCc3ccccc3C2)c1C	none (no result: EBV gp42 block, cardiac RTF act, Keap1-Nrf2 PPI, C-LANA FP, RTF Ca sens inh)
C[C@@H]1CN([C@@H](C)CO)C(=O)CCCn2nncc2CO[C@H]1CN(C)S(=O)(=O)c1ccc(Oc2ccccc2)nc1	none (no result: EBV gp42 block, cardiac RTF act, Keap1-Nrf2 PPI, C-LANA FP, RTF Ca sens inh)
Cc1ccc(S(=O)(=O)N2[C@@H](c3cccc(Cl)c3)C(C(=O)O)=CC[C@H]2c2ccc(C(C)C)cc2)cc1	none (no result: EBV gp42 block)
COc1ccc(OC)c(NC(=O)CCNS(=O)(=O)c2cc(Br)cnc2N)c1	none (no result: EBV gp42 block)
